Out of some 330,000 compounds screened, about 4,900 (1.5%) were called active.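 How the source made its calls: active means inhibition above about 50% at the single test dose (limit read from the data); inactive means the rest.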 The full list was thinned out, with actives kept by preference.

For the assay, the target named is Sentrin-specific protease 7 (Homo sapiens) (UniProt Q9BQF6). The assay is described as follows: blockers of human SENP7 peptidase activity – biochemical, luminescence, uHTS, primary screen (AID 434973).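 Further: plate controls were DMSO with enzyme for no effect and no enzyme buffer wells for full effect.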 The following applies: recombinant SENP7, Z-RLRGG-aminoluciferin luminescence, 40 min; at 5 µM; hits give high values.
The inhibition is the relative decrease from the control value, in per cent. As for `CCn1cc(C(=O)NCCCN2CCCCCC2)c(=O)c2cc(S(=O)(=O)N3CCc4ccccc4C3)ccc21`, the inhibition was 7.21% (inactive).

Consider `COc1ccc([N+](=O)[O-])cc1NC(=O)c1ccc(N(Cc2ccccc2C)S(C)(=O)=O)cc1`, for which the inhibition was 2.86% (inactive).

Consider `CC(=O)NNC1=Nc2ccccc2N(C)C(C)C1` (stereo not drawn), for which the inhibition was 1.41% (inactive).

On to `CCCc1ccc(OCCNC(=O)c2ccccc2Br)cc1`, for which the inhibition is -1.05% (inactive).

With `CCN1C(=O)c2cccc3c(S(=O)(=O)Nc4ccccc4O)ccc1c23`, the inhibition is 11.4% (inactive).

Consider `CSc1ccccc1-c1nnc(-c2ccc(Cl)cc2)o1`, for which the inhibition was 28.1% (inactive).

For the molecule `O=C(Oc1ccc(C(=S)N2CCOCC2)cc1)c1ccc(F)cc1`, the inhibition was 2.03% (inactive).

For `O=C(Oc1ccc([N+](=O)[O-])cc1)c1ccc2ccccc2n1`, the inhibition was -9.28% (inactive).

As to `CCN(CC)S(=O)(=O)c1ccc(OC(C)C)c(N)c1`, the inhibition is 2.51% (inactive).

As to `O=C(CCS(=O)(=O)c1ccccc1Cl)Nc1ccc(S(=O)(=O)Nc2ncccn2)cc1`, the inhibition was 5.16% (inactive).

`O=C(c1ccc(F)cc1)n1cc(C(=S)N2CCOCC2)c2ccccc21`: the inhibition was -1.66% (inactive).

For `Cc1ccc(-n2c(C)cc(C(=O)CSc3nnc4ccccn34)c2C)cc1`, the inhibition is -18.4% (inactive).

For `CCc1ccc2oc(-c3ccc(N)cc3)nc2c1`, the inhibition is 97.1% (active).

Turning to `Oc1ccc(N=Nc2nccs2)c(O)c1`, the inhibition was 74.3% (active).

Regarding `COc1ccccc1OCc1ccc(C(=O)NC(C)c2ccccc2)o1` (stereo not drawn), the inhibition is -1.75% (inactive).

For `CN(C)C(=O)Cn1c(=O)n(S(=O)(=O)c2ccccc2)c2ccccc21`, the inhibition was 2.64% (inactive).

Regarding `CC(C)C1C2=C(CC(C)(C)CC2=O)ON1c1ccccc1` (stereo not drawn), the inhibition is 3.53% (inactive).

`COc1cccc(NC(=O)CN(C)C(=O)c2ccccc2CCc2ccccc2)c1`: the inhibition was -9.77% (inactive).

As to `CCC(C)C(N=C1NS(=O)(=O)c2ccccc21)C(=O)N1CCC(C)CC1` (stereo not drawn), the inhibition is 2.08% (inactive).

For `Cc1noc(C)c1COC(=O)COc1ccc(-c2ccccc2)cc1`, the inhibition was 6.3% (inactive).

For the molecule `O=C(Nc1ccn(Cc2ccccc2F)n1)c1ccc(COc2ccc(Cl)cc2Cl)o1`, the inhibition was -4.47% (inactive).

On to `CCNC(=O)CC1C(=O)N(c2ccc(F)cc2)C(=O)N1CCc1sccc1C` (stereo not drawn), for which the inhibition is 7.13% (inactive).

For `CC(=O)Nc1ccc(S(=O)(=O)N2CCN(S(=O)(=O)c3cccs3)CC2)cc1`, the inhibition is -14% (inactive).

`C=CCNC(=O)c1cc(-c2ccccc2O)on1`: the inhibition is -13.1% (inactive).

Turning to `COc1ccc(Nc2nc(-c3ccccc3)cs2)cc1`, the inhibition is 95.8% (active).

For the molecule `Cn1ncc(N2CCN(S(=O)(=O)c3ccc(Br)cc3)CC2)c(Cl)c1=O`, the inhibition is -5.83% (inactive).

With `Clc1ccc(-c2cc(-c3ccccn3)on2)c(Cl)c1`, the inhibition is 99.4% (active).

With `COc1ccc(Cc2nnc(SCC(=O)c3cccc([N+](=O)[O-])c3)n2C)cc1`, the inhibition is 73.6% (active).

In the case of `CN(C(=O)CSc1nncc2ccccc12)C1CCCCC1`, the inhibition was -7.84% (inactive).

`CCOc1ccc(-n2c(SCC(N)=O)nnc2-c2ccco2)cc1`: the inhibition was 6.82% (inactive).

With `CCN(CC)S(=O)(=O)c1ccc(N2CCOCC2)c(NC(=O)c2ccc(=O)n(C)n2)c1`, the inhibition was -0.97% (inactive).

As for `O=C(CN1C(=O)c2ccc([N+](=O)[O-])cc2C1=O)Nc1nnc(C2CC2)s1`, the inhibition was -1.7% (inactive).

On to `CCC(=O)Nc1ccc(C(=O)NNC(=O)c2ccc(Cl)cc2)cc1`, for which the inhibition is -16.2% (inactive).

As for `C/C(=N\NC(=O)c1ccoc1C)c1ccccc1O`, the inhibition is 51.5% (active).

`O=C(CN1CCOC1=O)N1CCCC(Nc2ccc(F)c(F)c2)C1` (stereo not drawn): the inhibition was 1.33% (inactive).

For the molecule `Cc1cccc(N(CC(=O)N=Nc2c(O)[nH]c3ccccc23)S(C)(=O)=O)c1C`, the inhibition is 5.39% (inactive).

For the molecule `O=C(c1ccc(S(=O)(=O)c2ccccc2)cc1)N1CCCCCC1`, the inhibition was 3.58% (inactive).

With `O=C(CSc1nnnn1-c1ccc(O)cc1)N1N=C(c2ccc3ccccc3c2)CC1c1ccccc1` (stereo not drawn), the inhibition was 2.06% (inactive).

In the case of `CC(=O)Nc1ccc(S(=O)(=O)N2CCC(C(=O)N[C@@H](Cc3ccccc3)C(=O)O)CC2)cc1`, the inhibition is -6.11% (inactive).

In the case of `CCCCSCCCNC(=O)C1CCC(CNS(=O)(=O)c2ccc(NC(C)=O)cc2)CC1` (stereo not drawn), the inhibition was -1.73% (inactive).

Take `O=C(/C=C/c1ccc2c(c1)OCO2)NCc1cn2cc(Cl)ccc2n1`: the inhibition was 0.536% (inactive).

In the case of `Cc1ncc(CO)c(/C=N/NC(=O)c2cccc(S(=O)(=O)N3CCCC3)c2)c1O`, the inhibition was -7.56% (inactive).

For the molecule `CCOC(=O)c1cnc2[nH]c3ccccc3n2c1=O`, the inhibition is 83.7% (active).

As for `COc1ccc(-c2csc(Nc3ccccn3)n2)cc1`, the inhibition was 86.2% (active).

With `CC(=O)Oc1ccc2c(c1)C(=O)c1ccccc1C2=O`, the inhibition was 12.2% (inactive).

Regarding `O=C(O)c1cccc(N=NN2CCCCCC2)c1`, the inhibition is 77.8% (active).

Turning to `CN1CCN(S(=O)(=O)c2ccc(Nc3ccc(F)cc3)nc2)CC1`, the inhibition was -1.19% (inactive).

With `COCCNc1cc(-c2ccccc2)nc2cc(-c3cccc(F)c3)nn12`, the inhibition was -7.71% (inactive).

Take `O=C(CSc1ncn[nH]1)Nc1ccnc2ccccc12`: the inhibition is 11.7% (inactive).

`Cc1ccc(-c2nc(-c3ccncc3)no2)c(C)c1`: the inhibition is 42.5% (inactive).

Consider `Cc1nonc1C(=O)N/N=C/c1ccc(O)cc1`, for which the inhibition is 98.8% (active).

Turning to `O=C(Cn1c(COc2ccccc2)nc2ccccc21)Nc1cc(Cl)c(Cl)cc1Cl`, the inhibition is -0.0494% (inactive).

As to `Cc1cc(=O)oc2c(C)c(OCC(=O)NCCc3ccc(S(N)(=O)=O)cc3)ccc12`, the inhibition was 7.75% (inactive).

For `Cc1cccc(C)c1Nc1nnc(SCC(=O)Nc2sccc2C#N)s1`, the inhibition is 8.73% (inactive).

With `O=C(CN1C(=O)NC2(CCCC2)C1=O)OCCOc1ccc(F)cc1`, the inhibition is 2.48% (inactive).

With `O=C(Nc1ccccc1-c1nc2ccccc2[nH]c1=O)c1cccs1`, the inhibition was -0.595% (inactive).

Regarding `CN(C)c1cc(-c2ccc(F)cc2)oc(=O)c1Cl`, the inhibition is 5.73% (inactive).

Take `Clc1ccc(COn2c(-c3ccc(Cl)cc3Cl)nc3ncccc32)cc1`: the inhibition is 0.814% (inactive).

As to `Cc1ccc(CN2CCN(c3ncccn3)CC2)c(C)c1`, the inhibition is -3.53% (inactive).

In the case of `Cc1ccc2nc(-c3ccc(Br)cc3)cn2c1`, the inhibition is 89.3% (active).

Take `O=C(CN1CCN(c2ccccc2F)CC1)c1ccc2c(c1)OCO2`: the inhibition is 8.23% (inactive).

`COc1ccc(C(=O)NC2=NCCS2)c(OC)c1`: the inhibition is 24.6% (inactive).

With `O=C(OC1CCOC1=O)c1ccc(-c2nc3ccccc3s2)s1` (stereo not drawn), the inhibition was 96.8% (active).
